Experimental findings from ChEMBL document CHEMBL1201862, “PubChem BioAssay data set” (2004) are described below.

Screen size: about 310,000 compounds; about 11,000 (3.5%) were called active. About 8% were inconclusive and are not listed. This is one part of a sample in which actives are shown more often than they occur. The calls are words filed in the database; no cut-off is given here.

This assay deals with Nuclear receptor ROR-gamma (Mus musculus) (UniProt P51450). Briefly: VP16 counterscreen qHTS for inhibitors of ROR gamma transcriptional activity. The format is functional. (A counterscreen serves to expose hits that act by an unwanted route or on another target.)
Sequence of Nuclear receptor ROR-gamma (Mus musculus) (P51450 whole entry): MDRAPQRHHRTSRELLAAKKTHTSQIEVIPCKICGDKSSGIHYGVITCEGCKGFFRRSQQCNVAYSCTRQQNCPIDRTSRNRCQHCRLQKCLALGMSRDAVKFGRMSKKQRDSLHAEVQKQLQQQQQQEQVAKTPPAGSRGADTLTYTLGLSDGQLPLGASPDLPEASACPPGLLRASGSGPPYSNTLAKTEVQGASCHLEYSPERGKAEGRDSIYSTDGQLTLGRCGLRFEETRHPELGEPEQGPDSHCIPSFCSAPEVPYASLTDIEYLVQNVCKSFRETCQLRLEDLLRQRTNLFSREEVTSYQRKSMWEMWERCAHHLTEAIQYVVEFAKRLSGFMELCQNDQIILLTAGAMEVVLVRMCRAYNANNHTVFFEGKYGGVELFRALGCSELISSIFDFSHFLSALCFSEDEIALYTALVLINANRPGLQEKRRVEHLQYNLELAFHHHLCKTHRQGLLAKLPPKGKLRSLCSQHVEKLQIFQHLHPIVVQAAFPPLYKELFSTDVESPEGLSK
Regarding `Cl[Te]1(Cl)OCCO1`, the Potency is 3.55 µM (active). As to `CNc1ccc2oc(C[C@@H]3OC4(CC[C@@H]3C)O[C@H](C(C)C(=O)c3ccc[nH]3)[C@H](C)C[C@H]4C)nc2c1C(=O)O` (some centres not stated), the Potency was 631 µM (active).
